Reference: PubChem BioAssay AID1159580 (chemical genetic matrix, 2015)
Where “and” joins values, the source holds several entries; their conditions need not be identical. Equal entries are not always repeated. Hit rate of the full screen: of about 5,500 compounds, about 2,000 (36%) were called active. Inconclusive results (about 18%) are left out. No stated cut-off is given here; in the data, active means normalized growth mostly below about 0.91 (no sharp cut-off); inconclusive means no clear call, values can overlap the other calls; inactive means mostly above about 0.92. Some of the results follow.

Test: chemical genetic growth profiling, strain panel (AID 1159580);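 further: tested at 20 µM; growth read once vehicle control cultures reached saturation at 30 °C; 1 = growth at the plate median or of vehicle wells; lower values mean less growth of the strain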
Details: S. cerevisiae deletion strains, growth OD

Measured: normalized growth

CN(C)C(=O)Oc1cccc([N+](C)(C)C)c1
inactive: locus YAL021C, strain ccr4, hits give low values 0.987 | locus YAL026C, strain drs2, hits give low values 1 | locus YAL030W, strain snc1, hits give low values 1 | locus YAL040C, strain CLN3, hits give low values 1 | locus YBL061C, strain skt5, hits give low values 1.01 | locus YBR009C, strain hhf1, hits give low values 1 | locus YBR021W, strain FUR4, hits give low values 0.992 | locus YBR023C, strain chs3, hits give low values 0.988 | locus YBR171W, strain sec66, hits give low values 0.992 | locus YBR229C, strain ROT2, hits give low values 0.985 | locus YBR231C, strain swc5, hits give low values 0.988 | locus YBR279W, strain paf1, hits give low values 1 | locus YCL011C, strain gbp2, hits give low values 0.996 | locus YCL016C, strain dcc1, hits give low values 0.992 | locus YCL029C, strain bik1, hits give low values 0.978 | locus YCL061C, strain MRC1 (second series), hits give low values 1 | locus YCL061C, strain MRC1, hits give low values 0.996 | locus YCL069W, strain vba3, hits give low values 1 | locus YCR088W, strain abp1, hits give low values 0.99 | locus YDL005C, strain med2, hits give low values 0.983 | locus YDL035C, strain GPR1, hits give low values 0.997 | locus YDL040C, strain nat1, hits give low values 0.992 | locus YDL074C, strain BRE1, hits give low values 1.05 | locus YDL101C, strain DUN1, hits give low values 0.986 | locus YDL134C, strain PPH21, hits give low values 0.987 | locus YDL185W, strain tfp1, hits give low values 0.98 | locus YDL192W, strain arf1, hits give low values 0.98 | locus YDR001C, strain nth1, hits give low values 0.998 | locus YDR069C, strain doa4, hits give low values 0.978 | locus YDR101C, strain arx1, hits give low values 0.977 | locus YDR137W, strain rgp1, hits give low values 1.01 | locus YDR150W, strain NUM1, hits give low values 1 | locus YDR159W, strain sac3, hits give low values 0.978 | locus YDR162C, strain NBP2, hits give low values 0.999 | locus YDR195W, strain ref2 1.01 | locus YDR297W, strain sur2, hits give low values 0.996 | locus YDR318W, strain mcm21, hits give low values 0.98 | locus YDR334W, strain swr1, hits give low values 1 | locus YDR335W, strain msn5, hits give low values 1.01 | locus YDR363W, strain ESC2, hits give low values 1.04 | locus YDR388W, hits give low values 0.986 | locus YDR392W, strain spt3, hits give low values 0.996 | locus YDR502C, strain sam2, hits give low values 0.977 | locus YEL003W, strain gim4, hits give low values 1.01 | locus YEL037C, strain rad23, hits give low values 0.998 | locus YEL061C, strain CIN8 (second series), hits give low values 1 | locus YEL061C, strain CIN8, hits give low values 0.994 | locus YER002W, strain NOP16, hits give low values 1.01 | locus YER015W, strain faa2, hits give low values 1 | locus YER016W, strain bim1, hits give low values 1.01 | locus YER110C, hits give low values 0.991 | locus YER111C, strain swi4, hits give low values 1.02 | locus YER155C, strain BEM2 (second series), hits give low values 1.01 | locus YER155C, strain BEM2, hits give low values 0.974 | locus YER167W, strain BCK2, hits give low values 0.987 | locus YFR010W, strain ubp6, hits give low values 0.996 | locus YGL078C, strain dbp3, hits give low values 0.983 | locus YGL086W, strain mad1, hits give low values 0.997 | locus YGL167C, strain pmr1, hits give low values 1.07 | locus YGL173C, strain kem1, hits give low values 1.01 | locus YGL227W, strain vid30, hits give low values 0.992 | locus YGL240W, strain doc1, hits give low values 0.986 | locus YGL248W, strain PDE1, hits give low values 0.993 | locus YGL253W, strain hxk2, hits give low values 1.01 | locus YGR135W, strain pre9, hits give low values 0.981 | locus YGR229C, strain SMI1, hits give low values 1.02 and 1.01 | locus YGR252W, strain gcn5, hits give low values 1.06 | locus YHR013C, strain ard1, hits give low values 1.02 | locus YHR027C, strain rpn1, hits give low values 0.99 | locus YHR030C, strain SLT2, hits give low values 0.992 and 0.979 | locus YHR079C, strain IRE1 (second series), hits give low values 0.979 | locus YHR079C, strain IRE1, hits give low values 0.961 | locus YHR094C, strain hxt1, hits give low values 0.989 | locus YHR129C, strain ARP1, hits give low values 0.989 | locus YHR142W, strain chs7, hits give low values 1.03 | locus YHR200W, strain rpn10, hits give low values 0.981 | locus YIL066C, strain RNR3, hits give low values 0.996 | locus YIL073C, strain SPO22, hits give low values 0.965 | locus YIL125W, strain kgd1, hits give low values 0.998 | locus YIR030C, strain dcg1, hits give low values 0.983 | locus YJL092W, strain hpr5, hits give low values 0.996 | locus YJL095W, strain BCK1 (second series), hits give low values 0.996 | locus YJL095W, strain BCK1, hits give low values 1.01 and 0.988 | locus YJL115W, strain asf1, hits give low values 1 | locus YJL129C, strain trk1, hits give low values 0.987 | locus YJL134W, strain LCB3, hits give low values 0.986 | locus YJL154C, strain vps35, hits give low values 1.01 | locus YJL164C, strain tpk1, hits give low values 1.01 | locus YJL166W, strain qcr8, hits give low values 0.999 | locus YJL168C, strain set2, hits give low values 0.988 | locus YJL187C, strain SWE1 (second series), hits give low values 0.987 | locus YJL187C, strain SWE1, hits give low values 0.992 | locus YJR043C, strain POL32, hits give low values 1.02 | locus YJR066W, strain TOR1, hits give low values 0.947
